For assay [1], the system named is thyroid hormone receptor (rat, GH3 cells). Kind of assay: qHTS assay to identify small molecule agonists of the thyroid receptor (TR) signaling pathway (AID 743066; calls by dose curve). In general terms: qHTS replaces the single test concentration by a dilution series.
Assay [2] concerns the target Estrogen receptor (Homo sapiens) (UniProt P03372). Kind of assay: qHTS assay to identify small molecule antagonists of the estrogen receptor alpha (ER-alpha) signaling pathway (AID 743069; active = well fitted curve in the direction sought with a large enough effect in the signal ratio in the repeat runs, not every such curve was filed as active; the % refers to the signal ratio). Summed up: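 Estradiol-stimulated ER-alpha-UAS-bla HEK293 cells, 18 hr compound exposure at 37C. LiveBLAzer B/G substrate, 2 hr RT, fluorescence read.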
Assay [3] shares this target. Kind of assay: qHTS assay to identify small molecule agonists of the estrogen receptor alpha (ER-alpha) signaling pathway (AID 743075; calls by dose curve;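 note: HEK293 GripTite cells with ER-alpha and UAS-driven beta-lactamase reporter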).
The nature of assay [4]: qHTS assay to identify small molecule antagonists of the estrogen receptor alpha (ER-alpha) signaling pathway using the BG1 cell line (AID 743080; calls by dose curve;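 note: BG1 cells stimulated with 17beta-estradiol alongside compound; series mostly up to about 70 µM; nearly all actives have a fitted effect of over 25% in size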). Summed up: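 Luciferase inhibition measured with ONE-Glo after 30 min at RT in BG1Luc4E2 cells given test compounds and 17beta-estradiol for 21.5 h at 37 C; CellTiter-Fluor viability read in the same wells beforehand.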
Assay [5] is described as follows: qHTS assay to identify small molecule antagonists of the estrogen receptor alpha (ER-alpha) signaling pathway using the BG1 cell line - cell viability counter screen (AID 743081).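 Note: compound given together with 17beta-estradiol as the ER stimulus; series mostly up to about 70 µM; nearly all actives have a fitted effect of over 45% in size.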
Assay [6] deals with Aromatase (Homo sapiens) (UniProt P11511). Kind of assay: qHTS assay to identify aromatase inhibitors (AID 743083). Note: series mostly up to about 70 µM; nearly all actives have a fitted effect of over 55% in size.
Assay [7] is described as follows: qHTS assay to identify aromatase inhibitors - cell viability counter screen (AID 743084).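 Note: cells stimulated with testosterone during compound exposure; nearly all actives have a fitted effect of over 55% in size.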
The target of assay [8] is Aryl hydrocarbon receptor (Homo sapiens) (UniProt P35869). Kind of assay: qHTS assay to identify small molecule that activate the aryl hydrocarbon receptor (AhR) signaling pathway (AID 743085).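 For activation: HG2L7.5c1 human HepG2 liver cells with stably integrated DRE-driven firefly reporter; series mostly up to about 70 µM.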 Note: nearly all actives have a fitted effect of over 15% in size. Note: potency is the fitted concentration of half-maximal effect. Summed up: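 Reporter assay in engineered HepG2 line HG2L7.5c1, whose plasmid carries twenty dioxin responsive elements upstream of firefly luciferase. Treatment lasted 24 h at 37C; ONE-Glo luminescence gauged induction.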

Assay [9] in a line: qHTS assay to identify small molecule that activate the aryl hydrocarbon receptor (AhR) signaling pathway - cell viability counter screen (AID 743086).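 Note: HepG2 liver cells carrying the AhR DRE luciferase reporter; series mostly up to about 70 µM; nearly all actives have a fitted effect of over 45% in size.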 The method in brief:
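HepG2-AhR-luc (HG2L7.5c1) cells, 4000/well, were preincubated 5 h at 37C, exposed to compound in qHTS format for 24 hr at 37C, then given CellTiter-Fluor for 30 min; viability was read as fluorescence in the reporter wells.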

Assay [10] has as its target Peroxisome proliferator-activated receptor gamma (Homo sapiens) (UniProt P37231). Kind of assay: qHTS assay to identify small molecule antagonists of the peroxisome proliferator-activated receptor gamma (PPARg) signaling pathway (AID 743191; calls by dose curve; note: series mostly up to about 63 µM; nearly all actives have a fitted effect of over 30% in size). The method in brief:
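GeneBLAzer PPARg UAS-bla HEK293H cells carrying a UAS-driven beta-lactamase reporter were plated at 3000 cells/well, preincubated 5 h at 37C, then given compound for 17 h at 37C; LiveBLAzer B/G FRET substrate was read after 1 h at room temperature.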

Assay [11] is described as follows: qHTS assay to identify small molecule antagonists of the peroxisome proliferator-activated receptor gamma (PPARg) signaling pathway - cell viability counter screen (AID 743194). Note: nearly all actives have a fitted effect of over 55% in size. Summed up:
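PPARg-UAS-bla HEK293H cells were plated, rested 5 h at 37 C, then treated with compounds plus rosiglitazone (50 nM final) for 17 h at 37 C; viability was then read by CellTiter-Glo luminescence after 30 min at room temperature.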

Assay [12] is described as follows: qHTS assay for small molecule agonists of the antioxidant response element (ARE) signaling pathway (AID 743202; active = well fitted activation curve with a large enough effect in the signal ratio in the repeat runs, not every such curve was filed as active; the % refers to the signal ratio). The method in brief: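 Compounds delivered in DMSO to ARE-bla HepG2 cells (2,000 cells/well, pre-incubated 5 h) and left 16 h at 37 C. LiveBLAzer B/G FRET substrate then added for 2 h at RT before fluorescence reading.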
Assay [13] is described as follows: qHTS assay for small molecule agonists of the antioxidant response element (ARE) signaling pathway - cell viability counter screen (AID 743203; calls by dose curve; note: nearly all actives have a fitted effect of over 55% in size). Summed up:
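Seeded at 2,000 cells/well, ARE-bla HepG2 cells were incubated 5 hrs before compound addition. After 16 hrs of treatment at 37C with 5% CO2, CellTiter-Glo reagent was added and luminescence read 30 min later.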

The nature of assay [14]: qHTS assay for small molecule activators of the heat shock response signaling pathway (AID 743210; active = well fitted activation curve with a large enough effect in the signal ratio in the repeat runs, with a control signal flat, not every such curve was filed as active; the % refers to the signal ratio;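 note: HeLa cells with beta-lactamase reporter driven by heat shock elements; series mostly up to about 63 µM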). Summed up: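 Reporter gene assay: HeLa cells stably bearing an HSE-bla construct, compound treatment 5 h at 37 C, LiveBLAzer substrate 2.5 h at RT, fluorescence intensity.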
Assay [15] is described as follows: qHTS assay to identify small molecule agonists of the peroxisome proliferator-activated receptor delta (PPARd) signaling pathway - cell viability counter screen (AID 743211). Note: nearly all actives have a fitted effect of over 55% in size. Summed up:
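Multiplexed format: after the 2 h room-temperature LiveBLAzer B/G FRET step, CellTiter-Glo was added to the same wells. Luminescence after 30 min gave cell viability; compound exposure was 17 h at 37C.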

Assay [16] is described as follows: qHTS assay to identify small molecule antagonists of the estrogen receptor alpha (ER-alpha) signaling pathway - cell viability counter screen (AID 743074; calls by dose curve;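 note: HEK293 cells carrying ER-alpha-UAS-bla reporter stimulated with 17beta-estradiol; nearly all actives have a fitted effect of over 45% in size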; note: potency is the fitted concentration of half-maximal effect).
For assay [17], the target named is Estrogen receptor (Homo sapiens) (UniProt P03372). Kind of assay: qHTS assay to identify small molecule agonists of the estrogen receptor alpha (ER-alpha) signaling pathway using the BG1 cell line (AID 743079). Note: nearly all actives have a fitted effect of over 20% in size.
In assay [18] the target is Peroxisome proliferator-activated receptor gamma (Homo sapiens) (UniProt P37231). Kind of assay: qHTS assay to identify small molecule agonists of the peroxisome proliferator-activated receptor gamma (PPARg) signaling pathway (AID 743094; active = well fitted activation curve with a large enough effect in the signal ratio in the repeat runs, not every such curve was filed as active; the % refers to the signal ratio). Summed up:
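Quantitative HTS agonist mode: stable HEK293H line with UAS-beta-lactamase reporter under PPARg control, 17 h compound exposure at 37C, fluorescence after 1 h FRET substrate loading at room temperature.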

A short description of assay [19]: qHTS assay for small molecule activators of the heat shock response signaling pathway - cell viability counter screen (AID 743209). Note: nearly all actives have a fitted effect of over 50% in size. The method in brief:
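First, HSE-bla HeLa cells were seeded at 1500 cells/well and kept overnight at 37 C. Next, compounds were pinned in and incubated 5 h. After the FRET substrate step, CellTiter-Glo was added and luminescence read 30 min later.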

This note sets out measurements from PubChem BioAssay (Tox21).

Where “and” joins values, the source holds several entries; their conditions need not be identical. Equal entries are not always repeated. Results filed as inconclusive are left out. Unmarked numbers belong to inactive results. Calls of active or inactive are those of the source. Unless noted, calls come from the whole dose curve; as a rule, active = well fitted curve in the direction sought with a large enough effect in the repeat runs; inconclusive = weak or mixed curves; inactive = no such curve, though single readings can be large; an effect the other way counts as inactive or inconclusive.

Chain of Aromatase (Homo sapiens) (P11511 whole entry, looked up): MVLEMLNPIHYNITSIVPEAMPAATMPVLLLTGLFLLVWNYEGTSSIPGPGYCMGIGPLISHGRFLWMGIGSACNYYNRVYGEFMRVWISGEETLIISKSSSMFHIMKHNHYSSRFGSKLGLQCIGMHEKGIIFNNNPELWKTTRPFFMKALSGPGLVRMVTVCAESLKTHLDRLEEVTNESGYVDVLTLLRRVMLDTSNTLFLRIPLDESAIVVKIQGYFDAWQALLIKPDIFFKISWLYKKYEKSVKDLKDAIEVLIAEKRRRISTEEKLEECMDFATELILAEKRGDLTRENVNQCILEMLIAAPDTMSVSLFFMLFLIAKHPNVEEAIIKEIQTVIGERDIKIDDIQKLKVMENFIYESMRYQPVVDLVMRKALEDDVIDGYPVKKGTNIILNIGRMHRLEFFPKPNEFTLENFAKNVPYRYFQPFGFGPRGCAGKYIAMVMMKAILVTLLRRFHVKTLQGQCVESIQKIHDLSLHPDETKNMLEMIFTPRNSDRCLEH
Chain of Estrogen receptor (Homo sapiens) (P03372 whole entry, looked up): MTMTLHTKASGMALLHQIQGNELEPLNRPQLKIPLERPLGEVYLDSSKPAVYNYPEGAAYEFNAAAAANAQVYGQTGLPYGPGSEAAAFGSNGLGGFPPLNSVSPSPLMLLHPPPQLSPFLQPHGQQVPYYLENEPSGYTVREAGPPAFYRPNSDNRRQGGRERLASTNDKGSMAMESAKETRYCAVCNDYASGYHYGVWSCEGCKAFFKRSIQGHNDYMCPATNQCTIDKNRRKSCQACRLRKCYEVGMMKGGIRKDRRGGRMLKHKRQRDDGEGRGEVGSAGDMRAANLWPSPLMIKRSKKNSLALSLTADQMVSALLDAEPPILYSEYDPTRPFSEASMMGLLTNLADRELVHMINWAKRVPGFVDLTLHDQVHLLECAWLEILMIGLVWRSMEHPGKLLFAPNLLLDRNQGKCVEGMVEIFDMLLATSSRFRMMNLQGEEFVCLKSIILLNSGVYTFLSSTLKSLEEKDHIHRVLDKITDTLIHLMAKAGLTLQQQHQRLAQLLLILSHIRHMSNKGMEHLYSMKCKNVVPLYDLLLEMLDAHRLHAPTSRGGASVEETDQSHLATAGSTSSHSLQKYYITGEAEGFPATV
Chain of Peroxisome proliferator-activated receptor gamma (Homo sapiens) (P37231 whole entry, looked up): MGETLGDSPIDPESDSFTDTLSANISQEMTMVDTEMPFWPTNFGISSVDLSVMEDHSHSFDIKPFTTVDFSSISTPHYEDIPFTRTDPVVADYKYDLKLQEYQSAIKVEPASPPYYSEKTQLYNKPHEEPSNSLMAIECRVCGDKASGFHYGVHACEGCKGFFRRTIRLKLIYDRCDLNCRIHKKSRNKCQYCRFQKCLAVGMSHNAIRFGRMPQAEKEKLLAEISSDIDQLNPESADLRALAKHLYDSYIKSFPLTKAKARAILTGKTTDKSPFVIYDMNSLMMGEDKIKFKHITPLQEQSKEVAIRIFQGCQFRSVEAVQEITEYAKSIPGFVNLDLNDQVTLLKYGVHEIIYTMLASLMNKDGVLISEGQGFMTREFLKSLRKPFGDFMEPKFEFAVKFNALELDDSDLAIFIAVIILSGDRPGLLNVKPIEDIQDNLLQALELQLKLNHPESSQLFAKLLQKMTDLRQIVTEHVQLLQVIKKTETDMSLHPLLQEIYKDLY
Chain of Aryl hydrocarbon receptor (Homo sapiens) (P35869 whole entry, looked up): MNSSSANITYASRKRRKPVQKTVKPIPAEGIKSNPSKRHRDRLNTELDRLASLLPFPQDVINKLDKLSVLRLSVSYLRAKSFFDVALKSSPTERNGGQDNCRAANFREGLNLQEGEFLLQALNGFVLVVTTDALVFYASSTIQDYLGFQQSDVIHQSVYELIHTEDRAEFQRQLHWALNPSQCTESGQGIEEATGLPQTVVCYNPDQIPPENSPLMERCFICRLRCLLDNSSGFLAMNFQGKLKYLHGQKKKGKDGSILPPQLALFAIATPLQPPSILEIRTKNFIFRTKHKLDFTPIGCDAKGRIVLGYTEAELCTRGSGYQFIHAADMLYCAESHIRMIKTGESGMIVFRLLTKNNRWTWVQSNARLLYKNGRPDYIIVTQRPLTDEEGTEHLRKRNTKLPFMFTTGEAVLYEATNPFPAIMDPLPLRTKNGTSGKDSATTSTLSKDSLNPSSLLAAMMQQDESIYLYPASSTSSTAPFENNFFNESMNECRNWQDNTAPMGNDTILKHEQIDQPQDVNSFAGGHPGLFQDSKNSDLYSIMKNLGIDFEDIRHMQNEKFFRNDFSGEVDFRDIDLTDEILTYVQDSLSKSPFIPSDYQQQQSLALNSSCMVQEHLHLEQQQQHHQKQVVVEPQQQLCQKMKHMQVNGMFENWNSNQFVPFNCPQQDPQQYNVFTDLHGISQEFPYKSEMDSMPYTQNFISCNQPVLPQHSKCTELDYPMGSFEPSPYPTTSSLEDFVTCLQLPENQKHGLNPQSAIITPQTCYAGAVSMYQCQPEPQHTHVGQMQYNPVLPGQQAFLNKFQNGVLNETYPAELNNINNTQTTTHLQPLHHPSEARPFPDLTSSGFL

With `CCOC(=O)OC(C)OC1=C(C(=O)Nc2ccccn2)N(C)S(=O)(=O)c2ccccc21` (stereo not drawn), the call in assay [1], in assay [5], in assay [6], in assay [11], in [13] and in assay [14] was inactive. The result in assay [15] was inactive. In addition, the Potency result in assay [2], in assay [3], in assay [4], in assay [7], in [8] and in assay [9] was “inactive” each time. Further, the Potency entry in assay [10] and in assay [12] was “inactive” in each case.
For the molecule `Nc1ccn([C@@H]2O[C@H](CO)[C@@H](O)C2O)c(=O)n1` (stereo partly drawn), the call in [1], in assay [5], in assay [6], in [11], in [13] and in [19] was inactive. Besides, the result in assay [14] and in assay [15] was inactive. In addition, the Potency entry in [16], in assay [3], in [17], in [4], in assay [7] and in assay [8] was “inactive” each time. Also, the Potency result in [9] and in assay [18] was “inactive” throughout.
Regarding `Cc1ccc(C(=O)Nc2ccc(S(=O)(=O)O)c3cc(S(=O)(=O)O)cc(S(=O)(=O)O)c23)cc1NC(=O)c1cccc(NC(=O)Nc2cccc(C(=O)Nc3cc(C(=O)Nc4ccc(S(=O)(=O)O)c5cc(S(=O)(=O)O)cc(S(=O)(=O)O)c45)ccc3C)c2)c1`, the outcome in assay [1], in [5], in [6], in assay [19], in assay [14] and in assay [15] was inactive. For the same molecule, the Potency result in assay [2], in [3], in assay [17], in assay [4], in [7] and in assay [8] was “inactive” throughout. In addition, the Potency result in assay [9], in [10] and in assay [12] was “inactive” throughout.
`Cc1ncc(COP(=O)(O)O)c(C=O)c1O`: the molecule was called inactive in assay [1], in [5], in assay [6], in assay [11], in assay [13] and in [19]. Further, the result in assay [15] was inactive. Moreover, the Potency entry in [2], in [3], in [17], in [4], in [8] and in [9] was “inactive” each time. Further, the Potency entry in assay [18] and in assay [10] was “inactive” throughout.
On to `O=S(=O)(O)c1cccc2c(S(=O)(=O)O)cccc12`, for which the molecule was classed as inactive in [1], in assay [6], in assay [11], in assay [13], in assay [19] and in [15]. For the same molecule, the Potency result in [16], in [7], in assay [9], in assay [18], in assay [10] and in assay [12] was “inactive” each time.
Turning to `Nc1ccncc1N`, the result in [1], in assay [5], in assay [6], in [11], in assay [13] and in [19] was inactive. The molecule was called inactive in assay [14] and in [15]. Moreover, the Potency entry in [16], in [7], in assay [9], in assay [18], in assay [10] and in assay [12] was “inactive” throughout. Also, the Potency in assay [8] was 2660 nM (active).
On to `O=S(=O)(O)c1cc(O)c(O)c(S(=O)(=O)O)c1`, for which the result in [1], in assay [5], in [6], in [11], in assay [19] and in assay [14] was inactive. For the same molecule, in assay [15], the outcome was inactive. The Potency entry in [2], in assay [16], in [3], in assay [17], in [4] and in assay [7] was “inactive” throughout. In addition, the Potency result in assay [8], in [9] and in assay [10] was “inactive” each time.
`Cc1nc2ccc(CN(C)c3ccc(C(=O)N[C@@H](CCC(=O)O)C(=O)O)s3)cc2c(=O)[nH]1`: the molecule was classed as inactive in [1], in [5], in assay [6], in assay [11], in assay [13] and in assay [19]. Further, the molecule was called inactive in assay [14] and in assay [15]. The Potency in assay [16] is 190 nM (active) and 239 nM (active). The Potency entry in assay [7], in assay [8], in [9], in [18] and in assay [10] was “inactive” in each case.
Take `CC1(C)OC[C@@H](COC(=O)CCc2ccc(OC[C@@H](O)CNCCNC(=O)N3CCOCC3)cc2)O1`: the molecule was called inactive in assay [1], in [5], in assay [6], in assay [11], in [19] and in assay [15]. Further, the Potency result in [2], in assay [16], in assay [3], in [17], in [4] and in assay [7] was “inactive” throughout. The Potency result in assay [8], in assay [9] and in [10] was “inactive” each time.
